Out of some 300,000 compounds screened, about 37,000 (12%) were called active. Cut-off read from the data, not from the text of the source: active = max response mostly above about 13% (no sharp cut-off); inactive = mostly below about 14%. What follows is part of a selection rich in actives, with near analogues and random picks from the rest.

This assay in a line: Cycloheximide Counterscreen for Small Molecule Inhibitors of Shiga Toxin. Note: read at 38.3 µM for the half of the compounds with a filed dose; 0% is about no effect. Particulars: cell reporter, cycloheximide protein synthesis inhibition counterscreen; hits give high values.
In the case of `COc1cc(CC(=O)N2CCC(n3nccc3NC(=O)C3CC3)CC2)cc(OC)c1OC`, the max response was -1.39% (inactive).

Regarding `O=C(NCCN1CCOCC1)c1ccc2c(c1)ncn2C1CCCC1`, the max response was 1.03% (inactive).

Regarding `CCCc1cc(=O)[nH]c(SCC(=O)Nc2sc3c(c2C#N)CCCC3)n1`, the max response was -1.28% (inactive).

`Cc1ccc(NC(=S)NCCN2CCOCC2)cc1`: the max response was -2.44% (inactive).

Turning to `COc1ccccc1CSc1nc2ccccc2[nH]1`, the max response is 41% (active).

In the case of `COC(=O)N/N=C/c1cn(CCCOc2ccc(C)cc2)c2ccccc12`, the max response was 44.1% (active).

Regarding `COc1ccc(S(=O)(=O)N2CCCCCC2)cc1C(=O)OCC(=O)Nc1cc(C)on1`, the max response was -1.32% (inactive).

As to `O=C(N=C1SC2CS(=O)(=O)CC2N1c1cc(Cl)ccc1Cl)C1CC1` (stereo unspecified), the max response was 8.54% (inactive).

For the compound `C[C@H](NC(=O)c1nc[nH]c1C(=O)NCC(=O)OC(C)(C)C)C(=O)OCc1ccccc1`, the max response is -0.808% (inactive).

As to `Cc1csc(NC(=O)c2ccc(-c3ccc(Cl)cc3Cl)o2)n1`, the max response is 11.3% (inactive).

`COc1ccc(NC(=O)Nc2ccc3nsnc3c2)cc1`: the max response was 49.2% (active).

Regarding `COc1ccc(-c2nc(CN3CCN(c4ncccn4)CC3)c(C)o2)cc1C`, the max response was -2.33% (inactive).

On to `NS(=O)(=O)c1ccc(CCNS(=O)(=O)c2cccc3cccnc23)cc1`, for which the max response was -5.53% (inactive).

Turning to `CCOC(=O)c1cc2cc(C)ccc2[nH]1`, the max response is 39.7% (active).

In the case of `Cc1[nH]n(C(N)=S)c(=O)c1N=Nc1ccc(Cl)cc1Cl`, the max response is 12.2% (inactive).

As for `Cc1cccc(N2C(=O)c3ccc(C(=O)Nc4cccc(C(=O)O)c4)cc3C2=O)c1`, the max response is 10.2% (inactive).

For `Cc1ccc(Cl)c(OCC(=O)N2CCc3ccccc3C2)c1`, the max response is 30% (active).

For `COc1ccc(CC(=O)Nc2ccc(C(=O)NC(C)(C)C)cc2)cc1`, the max response was 7.23% (inactive).

Take `COc1ccc(-n2c(C)cc(C(=O)COC(=O)c3cc(OC)c(OC)cc3NC(=O)c3cccs3)c2C)cc1`: the max response is -3.59% (inactive).

For `CC(=O)Nc1ccc(OCC(=O)NCc2ccc(C)cc2)cc1`, the max response was 7.82% (inactive).

On to `COc1ccc(/C(N)=N/OC(=O)Cc2ccccc2)cc1`, for which the max response was 46.9% (active).

Consider `NNC(=O)COc1ccc(C2SCCS2)cc1`, for which the max response is 5.31% (inactive).

Consider `CC(C)c1nc(-c2ccccn2)no1`, for which the max response is 22.8% (active).

As to `CC(C)(C)C1C/C(=C/c2ccco2)C(=O)/C(=C/c2ccco2)C1` (stereo unspecified), the max response is 46.9% (active).

On to `CCN1CCN(CCNC(=O)c2ccc(/C=C3/Sc4ccccc4N(Cc4cccc(C)c4)C3=O)cc2)CC1`, for which the max response was -11.9% (inactive).

For `O=C(c1ccco1)N1CCN(C(=S)Nc2cc(F)cc(F)c2)CC1`, the max response is -0.627% (inactive).

As to `CN(CC1CCCN(CCc2cccc(C(F)(F)F)c2)C1)C(=O)c1ccc2nc[nH]c2c1` (stereo unspecified), the max response is 7.92% (inactive).

For the compound `Cn1cccc1/C=N/NC(=O)c1ccc(OC(F)(F)C(F)F)cc1`, the max response is 38.1% (active).

As to `O=C(NCCC1=CCCCC1)C1CCN(Cc2cnn(-c3ccccc3)c2-n2cccc2)CC1`, the max response is 18.2% (inactive).

`CN(C)CCCn1c(=O)n(Cc2ccccc2)c(=O)c2c3c(sc21)CCCCC3`: the max response was -4.51% (inactive).

As to `CCc1ccc(NC(=O)NC(C)c2ccc3c(c2)OCO3)cc1` (stereo unspecified), the max response was 0.596% (inactive).

As to `COc1ccc2[nH]c(C(=O)N3CCN(C)CC3)c(C)c2c1`, the max response was 7.26% (inactive).

As for `CCOC(=O)c1nc(-c2ccc3c(c2)OCO3)[nH]c1C`, the max response was 29% (active).

Take `C/C(=N\NC(=O)c1ccccc1F)c1ccccn1`: the max response is 31.8% (active).

Regarding `CCOc1ccc(/C=N/Nc2nncc(-c3ccccc3)n2)cc1OC`, the max response is 5.88% (inactive).

Take `COc1ccc(OCc2cccc(C(=O)N3CCCC3)c2)cc1`: the max response is 59.3% (active).

In the case of `O=C(Cc1ccccc1)Nc1ccc(C(=O)Nc2ccccc2C(=O)O)cc1`, the max response is -2.41% (inactive).

Consider `CCOC(=O)/C(C#N)=C/c1cn(CCC(=O)O)nc1-c1ccc(Br)cc1`, for which the max response is -0.95% (inactive).

Regarding `Cc1cc(C)c(S(=O)(=O)N2CCOCC2)cc1C`, the max response is 1.22% (inactive).

Consider `Cc1c(Cl)cccc1NC(=O)Nc1ccc(C(=O)N2CCCC2)cc1`, for which the max response is -1.9% (inactive).

Consider `COC(=O)c1ccc(COc2ccc(/C=C/C(=O)c3ccc(OC)c(CSCC(=O)O)c3)cc2OC)cc1`, for which the max response was 16.2% (active).

As for `CC(C)C(C(=O)NCc1ccco1)N(CC1CCCO1)C(=O)CNS(=O)(=O)c1ccc(F)cc1` (stereo unspecified), the max response is -6.69% (inactive).

Turning to `COc1ccc(CNC(=O)c2ccc(Br)s2)cc1OC`, the max response is 10.2% (inactive).

Regarding `Cc1ccc(N2CCN(/N=C/c3cccs3)CC2)cc1`, the max response was 7.5% (inactive).

Take `COc1ccc(NC(=O)Cn2ncn3c(cc4ccccc43)c2=O)c(OC)c1OC`: the max response is 12.5% (inactive).

Take `COCc1ccc(C(=O)NC2CC(C)(C)Cc3c2cnn3-c2ccc(C)cc2)o1` (stereo unspecified): the max response is 4.44% (inactive).

Consider `O=C(NCCSc1ccccc1)c1ccco1`, for which the max response is 81.7% (active).

Turning to `CCCC(=O)Nc1nc2ccc(NC(=O)c3cccnc3)cc2s1`, the max response was 9.53% (inactive).

As to `Cc1ccc2nc(NC(=O)C3CCN(S(=O)(=O)c4ccc5c(c4)oc(=O)n5C)CC3)sc2c1`, the max response is -6.17% (inactive).

Turning to `CCCOC(=O)C1=C(C)NC2=C(C(=O)C(C(=O)OC)C(C)C2)C1c1ccc(N(C)C)cc1` (stereo unspecified), the max response was 12.3% (inactive).

On to `CCOc1ccccc1N1CCN(C(=O)c2ccc3[nH]c(C)c(C)c3c2)CC1`, for which the max response was -2.02% (inactive).

In the case of `Cc1cc2c(cc1S(=O)(=O)CCC(=O)NCc1ccccc1)OCC(=O)N2`, the max response was -1.02% (inactive).

For `Cc1cc(S(=O)(=O)NCc2ccccn2)c(Cl)cc1Cl`, the max response is -3.82% (inactive).

Regarding `O=C(NCCCc1ccccc1)C(=O)c1c[nH]c2ccccc12`, the max response was 14.7% (active).

Turning to `CCOC(=O)c1c(Cc2ccc(Cl)cc2)c[nH]c1C`, the max response is 26.8% (active).

In the case of `COc1ccc(Oc2coc3cc(OC(=O)c4cncc(Br)c4)ccc3c2=O)cc1`, the max response is 5.74% (inactive).

Consider `Nc1nc(NCC2CCCO2)nc(Nc2ccccc2F)c1[N+](=O)[O-]` (stereo unspecified), for which the max response was -2.31% (inactive).

Turning to `Cc1ccc(NS(=O)(=O)c2ccc(-c3coc(C)n3)cc2)c(C)c1`, the max response is 4.71% (inactive).

`Brc1ccccc1CN1CCC(Cc2ccccc2)CC1`: the max response is -0.443% (inactive).

Take `C#CCSc1nnc(-c2sc3ccccc3c2Cl)o1`: the max response is 46.5% (active).

As to `CCN(CC)c1ccc(/C=N/Nc2nc(C)cc(=O)[nH]2)cc1`, the max response was 1.51% (inactive).

`O=C(NCc1ccccc1Cl)c1csc2c1CCCCC2`: the max response is -0.0989% (inactive).

`Cc1sc2nc(CSCC(=O)Nc3c(Cl)cccc3Cl)[nH]c(=O)c2c1C`: the max response was 13.5% (inactive).

Take `COc1ccccc1-c1cc(C(=O)N2CCCCC2)no1`: the max response is 59.2% (active).

In the case of `CCC(=O)NC(=S)Nc1ccc(NC(=O)c2ccco2)c(Cl)c1`, the max response is 16.5% (inactive).

For `CCOc1ccc(-c2noc(CCC(=O)NC3CCCC3)n2)cc1OC`, the max response is -5.32% (inactive).

On to `COc1ccc(CNC(=O)c2cc(C(=O)C3CC3)c[nH]2)cc1`, for which the max response was -0.249% (inactive).

As to `COc1ccc(C(=O)OCC(=O)Nc2cccc(C(C)=O)c2)cc1OC`, the max response is 9.48% (inactive).

On to `Cc1cc(OCc2ccc(C(=O)Nc3ccc(C(=O)O)cc3)o2)ccc1Cl`, for which the max response is 0.897% (inactive).

`CCC(C)(C)n1nnnc1C(c1ccc(OC)c(OC)c1)N1CCN(C(=O)c2ccco2)CC1` (stereo unspecified): the max response is -2.11% (inactive).

As for `COc1cc(/C=N/O)ccc1OCc1ccc([N+](=O)[O-])cc1`, the max response is 88.7% (active).

`Cc1cc(OCC(=O)N2CCN(c3ncccn3)CC2)ccc1Cl`: the max response was -2.98% (inactive).

Regarding `COc1ccc(Cl)cc1NC(=O)CN(C)C(=O)CNC(=O)C12CC3CC(CC(C3)C1)C2`, the max response is 6.85% (inactive).

Regarding `O=C1CN(Cc2ccccc2)S(=O)(=O)c2ccccc21`, the max response was -0.808% (inactive).

In the case of `Cc1ccc(CNC(=O)C(=O)c2cn(CC(=O)N3CCCC3)c3ccccc23)cc1`, the max response was 20.3% (active).

Take `COc1cc(-c2nnn(CC(=O)NCc3ccccc3)n2)cc(OC)c1OC`: the max response was -0.552% (inactive).

In the case of `CCC(C)C(NC(=O)C1CCC(=O)N1C(=O)OCc1ccccc1)C(=O)NC(C(=O)N1CCCC1C(N)=O)C(C)CC` (stereo unspecified), the max response is -2.75% (inactive).

Take `CN1CCN(c2nc(Nc3ccc(O)cc3)nc3ccccc23)CC1`: the max response was -3.27% (inactive).

In the case of `COc1cccc(OCC(O)CNC(=O)c2oc3c(C)c(C)ccc3c2C)c1` (stereo unspecified), the max response was -4.29% (inactive).

With `COc1ccc(C(=O)OCC(=O)NCCCc2ccccc2)cc1OC`, the max response is 0.591% (inactive).

For `COc1ccc(N2C(=O)CC(Sc3n[nH]c(-c4ccc(C)cc4)n3)C2=O)cc1` (stereo unspecified), the max response was -1.55% (inactive).

Turning to `CC(C)C[C@H]1CN=C(Nc2ccccc2)N1CC1CCCCC1`, the max response is -4.32% (inactive).

With `COc1cc(/C=C/C(=O)N2CCc3ccccc3C2)cc(OC)c1OC`, the max response is 0.558% (inactive).

With `NC(=O)Nc1cccc(C(F)(F)F)c1`, the max response is 0.977% (inactive).

Regarding `Cc1cnc(CN(C)C(=O)C2CCC(=O)N(CCc3cccc(F)c3)C2)[nH]1` (stereo unspecified), the max response is -1.18% (inactive).

Regarding `Cc1ccc(SC(CC(=O)c2ccc(C(C)(C)C)cc2)C(=O)O)cc1` (stereo unspecified), the max response is 7.94% (inactive).

With `O=C(Cn1cnc2ccccc21)N/N=C/c1ccco1`, the max response is 7.5% (inactive).

As to `CC1(c2ccccc2)CC(C)(C)N(C(=O)c2cc([N+](=O)[O-])cc([N+](=O)[O-])c2)c2ccccc21` (stereo unspecified), the max response is -4.42% (inactive).

Turning to `COC(=O)c1ccc(COC(=O)c2cnc(Cl)c(Cl)c2)cc1`, the max response is 34.6% (active).

On to `O=C1c2ccccc2C(=O)N1CCC(O)C[N+](=O)[O-]` (stereo unspecified), for which the max response is -2.75% (inactive).

On to `CCN(CC)Cc1c(C(=O)N/N=C/c2cccc(OCc3ccc(F)cc3)c2)nnn1-c1nonc1N`, for which the max response was 8.82% (inactive).

For the compound `O=C(c1[nH]ncc1-c1ccc(Cl)cc1)C1CO1` (stereo unspecified), the max response was 16.3% (inactive).

Consider `O=C(CSc1nc(O)c(Cc2ccccc2)c(=O)[nH]1)Nc1nc2c(s1)CCCC2`, for which the max response was 28% (active).

For `CCN(CC)CCCN=C(N)N`, the max response was -0.653% (inactive).

For `CCOC(=O)N1CCN(C(=O)CNC(=O)Cc2ccc(Cl)cc2)CC1`, the max response was -1.82% (inactive).

For `COc1ccc(C(=O)N/N=C(\C)CC(=O)Nc2ccc(Cl)cn2)cc1`, the max response is 28.3% (active).

In the case of `Cc1oc2cc3oc(=O)ccc3cc2c1C`, the max response was 25.5% (active).

With `C/C(=C/c1ccccc1)C(=O)N1CCN(c2ccccc2)CC1`, the max response was 20% (inactive).

On to `COc1ccc2oc(=N)c(C(=O)Nc3ccc(Br)cc3)cc2c1`, for which the max response is -2.54% (inactive).

In the case of `O=C(C1CCN(S(=O)(=O)c2cccs2)CC1)N1CCCCCC1`, the max response is 10% (inactive).

`CCOc1ccc(NC(=O)CC(Cc2ccc(Cl)cc2)C(=O)O)cc1` (stereo unspecified): the max response is -1.1% (inactive).

As for `COc1cc([C@H](Cc2ccccc2)NC(C)=O)oc(=O)c1`, the max response was -1.33% (inactive).

Consider `O=C(CC1NCCNC1=O)Nc1cc(Cl)cc(Cl)c1` (stereo unspecified), for which the max response is -5.54% (inactive).

For `CCCC(=O)N1c2ccc(-c3csc(N)n3)cc2CC1C` (stereo unspecified), the max response is 82.4% (active).

With `COc1cc(C(=O)NCc2ccc3c(c2)cc(C)n3C)cc(OC)c1OC`, the max response is -6.41% (inactive).

As for `Cc1cccc(C)c1OC(=O)CSc1nnc(-c2ccccc2)o1`, the max response was -2.59% (inactive).
